About 540 (0.62%) of roughly 87,000 compounds were called active. This is one part of a sample in which actives are shown more often than they occur. How the calls were made is not given here. Measured potencies and affinities stand elsewhere.
assay: inhibitors of MT1-MMP promoter transcription, cell-based, luciferase reporter, luminescence (AID 618); settings: MT1-MMP promoter luciferase reporter cells;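 further: actives suppress MT1-MMP promoter-driven transcription so potencies describe inhibitors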

| Compound | outcome |
| --- | --- |
| Nc1ccccc1C(=O)OCCOc1ccccc1 | active |
| COC(=O)C1CN(C#N)N(c2ccc(Cl)cc2)C12c1ccccc1-c1ccccc12 (stereo not given) | active |
| Cc1ccc(-n2nc(C)cc2NC(=O)COc2cc(C)cc3oc(=O)c4c(c23)CCC4)cc1 | inactive |
| CCCCn1c(O)c(C(C)=Nc2c(C)n(C)n(-c3ccccc3)c2=O)c(=O)[nH]c1=O | inactive |
| COc1ccc(Nc2ncc(C(=O)N3CCC4(CC3)OCCO4)c3ccccc23)cc1 | inactive |
| CCN1CCN(C(=O)COc2cc(=O)n(CC)c3ccccc23)CC1 | inactive |
| Nc1ccccc1C(=O)OC1CSC1 | inactive |
| CCCN1[C@@H]2C[C@@H](O)CC[C@@H]2C[C@H]1C(=O)OC | inactive |
| CCC/C=C(\CCC)C(NP(=O)(c1ccccc1)c1ccccc1)c1ccccc1 (stereo not given) | inactive |
| O=c1[nH]c2ccccc2n1C1CCN(CCCC(c2ccc(F)cc2)c2ccc(F)cc2)CC1 | active |
| CC(C)c1cccc(C(C)C)c1OCCn1ccnc1 | inactive |
| CC12CN3CC(C)(CN(C1)P3(=O)Oc1ccccc1)C2=O (stereo not given) | inactive |
| CCC(C)OC(=O)c1c(N)n(Cc2cccs2)c2nc3ccccc3nc12 (stereo not given) | inactive |
| CN1CCN(C(=O)COc2ccc(-c3nc4ccccc4s3)cc2)CC1 | active |
| CN(C)CCCN=Cc1c(O)n(CCc2ccc(F)cc2)c(=O)[nH]c1=O | inactive |
| Cc1ccc(C2(O)CC(C)N(C)CC2C)cc1 (stereo not given) | inactive |
| O=c1[nH]c2ccccc2n1CCCN1CCC(n2c(=O)[nH]c3cc(Cl)ccc32)CC1 | inactive |
| C[C@H]1CCCC(=O)CCC/C=C/c2cc(O)cc(O)c2C(=O)O1 | inactive |
| CCCCn1c(O)c(C=NC2CC3CCC2(C)C3(C)C)c(=O)[nH]c1=O (stereo not given) | inactive |
| C[C@H]1CCC[C@@H](O)CCC/C=C/c2cc(O)cc(O)c2C(=O)O1 | inactive |

| Compound | outcome |
| --- | --- |
| COc1cccc(OC)c1C1=NCC(=O)Nc2c1oc1ccc(Br)cc21 | active |
| c1ccc2c(CNC3CCCCCC3)c[nH]c2c1 | inactive |
| CCOC(=O)C1=C(N)Oc2ccccc2C12C(=O)N(CC(=O)OC)C(CC(=O)OC)=C2C(=O)OC (stereo not given) | inactive |
| CCOc1cc(-c2nc3c(C)cccn3c2NCC2CCCO2)ccc1O (stereo not given) | inactive |
| CCn1c(=O)cc(OCC(=O)N2CCN(Cc3ccc4c(c3)OCO4)CC2)c2ccccc21 | inactive |
| COC(=O)C[C@]1(C(=O)OC)CN(C#N)N(c2ccc(Cl)cc2)C12c1ccccc1-c1ccccc12 | active |
| CC(C)CCC1(CCc2ccncc2)C(=O)NC(=O)NC1=O | inactive |
| C[C@H]1CCC/C=C/C2C[C@H](O)CC2[C@H](O)/C=C/C(=O)O1 (stereo not given in full) | active |
| CCOC(=O)CC1=C(C(=O)OCC)C2(C(=O)N1CC(=O)OC)C(C#N)=C(N)Oc1ccccc12 (stereo not given) | inactive |
| Cn1c(O)c(C=NCc2cccs2)c(=O)n(C)c1=O | inactive |
| O=C1CC(N2CCC(n3c(=O)[nH]c4ccccc43)CC2)C(=O)N1c1ccc(F)cc1 (stereo not given) | inactive |
| CCCCCCOC(=O)c1ccccc1N | inactive |
| COc1cccc(OCC(=O)N2CCN(C)CC2)c1 | inactive |
| O=C1CN=C(c2ccccc2)c2oc3ccc(Br)cc3c2N1 | inactive |
| Cc1nc2c(=O)n(C)c(=O)nc-2n(C)n1 | active |
| CN1CCN(C(=O)COc2ccc(S(=O)(=O)N(C)Cc3ccccc3)cc2)CC1 | inactive |
| COC(=O)[C@@H]1[C@@H](C(=O)OC)C2(c3ccccc3-c3ccccc32)N(c2ccc(Cl)cc2)N1C#N | inactive |
| Cc1ccc(N(C)C(=O)Oc2cccc3cccnc23)cc1 | inactive |
| CN(C)CCN=Cc1c(O)n(-c2cccc3ccccc23)c(=O)[nH]c1=O | inactive |
| CCCCOP(=O)(CN1CCOCC1)OCCCC | inactive |

Source: PubChem BioAssay AID618 (Sanford-Burnham Center for Chemical Genomics, 2007)
